Usually AC50 stands for the concentration giving half of the maximal activity seen.

Records with an inconclusive call do not appear. The source made the active and inactive calls. How the source made its calls, unless noted: active means hit-call score of the fitted dose curve at least 0.9, where 1 is the maximum; inconclusive means response in the unintended direction; inactive means score below 0.9.

The test system of one assay is Sodium/Iodide Symporter (NIS), SLC5A5 (gene 6528). The experiment in a line: CPHEA_Stoker_NIS_Inhibition_RAIU: CPHEA's Radioactive Iodide Uptake (RAIU) Assay for Sodium/Iodide Symporter (NIS) Inhibition, Stoker and Laws Labs (AID 2283841).
Conditions: not given
In outline: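 hNIS-HEK293T-EPA cells incubated 2 h at room temperature with compound (0.001–100 uM, 0.5% DMSO) and 329 pM final 125I in HBSS/10 mM HEPES, pH 7.4. Intracellular 125I counted; normalised to DMSO maximal uptake, triplicate, three biological replicates.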
Turning to `CCC[CH2][Sn]([CH2]CCC)([CH2]CCC)[O]C(=O)c1ccccc1`, the AC50 is 1.4 µM (active).
Turning to `CCC(C)(C)c1ccc(O)c(C(C)(C)CC)c1`, the result was inactive.
For the molecule `CC(=O)[O][Hg][c]1ccccc1`, the AC50 is 50 µM (active).
Turning to `Cc1ccccc1C(=O)Nc1cccc(OC(C)C)c1`, the outcome was inactive.
The same measure, in the same setting: the value for `COP(=S)(OC)Oc1ccc(Sc2ccc(OP(=S)(OC)OC)cc2)cc1` was “inactive”; that for `O=C(Nc1ccc2[nH]ccc2c1)c1cc2cc(F)ccc2n1Cc1cccc(F)c1` was “inactive”.
For the molecule `CCCCCCCCSC(=O)Oc1cc(Cl)nnc1-c1ccccc1`, the result was inactive.
As for `C=C(C)C(=O)[O][Sn]([CH2]CCC)([CH2]CCC)[CH2]CCC`, the AC50 was 5.24 µM (active).
Still for that read-out and setting: under `CCN1CCC2(CC1)COc1cc3c(cc12)N(C(=O)c1ccc(-c2ccc(-c4nnc(C)o4)cc2C)cc1)CC3` stands 72.8 µM (active).
Consider `CC(C)(c1ccc(OCC2CO2)cc1)c1ccc(OCC2CO2)cc1` (centres undefined), for which the result was inactive.
Still for that read-out and setting: under `c1cc[c]([Hg][c]2ccccc2)cc1` stands “inactive”; under `CC(C)c1cccc(C(C)C)c1O`, “inactive”.
Same read-out and setting: under `O=C(OC1CCCCC1)c1ccccc1C(=O)OC1CCCCC1` stands “inactive”; under `NNC(=S)NN`, “inactive”.
Regarding `O=C/C=C/c1ccccc1`, the outcome was inactive.
The same measure, in the same setting: under `Fc1ccc(C2(Cn3cncn3)OC2c2ccccc2Cl)cc1` (centres undefined) stands “inactive”.
Same read-out and setting: the value for `CCOP(=S)(OCC)Oc1nc(Cl)c(Cl)cc1Cl` was “inactive”; that for `[O-][Cl+2]([O-])O` was “inactive”.
For `O=C1C(Cl)=C(Cl)C(=O)c2ccccc21`, the AC50 was 9.92 µM (active).
As for `CC(=O)c1cc(C(C)(C)C)cc2c1CCC2(C)C`, the result was inactive.
On the same count and under the same terms, under `Cn1sc(Cl)cc1=O` stands “inactive”; under `O=C(NCO)NCO`, “inactive”.

Tested on in the next assay: not listed separately
As to the kind of experiment: CPHEA_Stoker_NIS_Cytotoxicity: Cytotoxicity Assessment for CPHEA's Radioactive Iodide Uptake (RAIU) Assay for Sodium/Iodide Symporter (NIS) Inhibition, Stoker and Laws Labs (AID 2283897).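 On AC50: active means loss of ATP signal versus DMSO meaning cytotoxicity.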
Conditions: not given
The gist of the method: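 hNIS-HEK293T-EPA cells, human NIS expressed in HEK293T, treated 2 h with chemicals (0.001–100 uM, 0.5% final DMSO). ATP content read by CellTiter-Glo luminescence; loss of signal analysed relative to DMSO.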
With `CCC[CH2][Sn]([CH2]CCC)([CH2]CCC)[O]C(=O)c1ccccc1`, the AC50 was 9.05 µM (active).
The same measure, in the same setting: under `CCC(C)(C)c1ccc(O)c(C(C)(C)CC)c1` stands 9.92 µM (active).
The same measure, in the same setting: the value for `CC(=O)[O][Hg][c]1ccccc1` was 9.92 µM (active).
As to `Cc1ccccc1C(=O)Nc1cccc(OC(C)C)c1`, the outcome was inactive.
Take `COP(=S)(OC)Oc1ccc(Sc2ccc(OP(=S)(OC)OC)cc2)cc1`: the result was inactive.
Still for that read-out and setting: the value for `O=C(Nc1ccc2[nH]ccc2c1)c1cc2cc(F)ccc2n1Cc1cccc(F)c1` was “inactive”; that for `CCCCCCCCSC(=O)Oc1cc(Cl)nnc1-c1ccccc1` was “inactive”.
`C=C(C)C(=O)[O][Sn]([CH2]CCC)([CH2]CCC)[CH2]CCC`: the AC50 is 1.25 µM (active).
Same read-out and setting: under `CCN1CCC2(CC1)COc1cc3c(cc12)N(C(=O)c1ccc(-c2ccc(-c4nnc(C)o4)cc2C)cc1)CC3` stands 8.43 µM (active).
Regarding `CC(C)(c1ccc(OCC2CO2)cc1)c1ccc(OCC2CO2)cc1` (centres undefined), the result was inactive.
Same read-out and setting: the value for `c1cc[c]([Hg][c]2ccccc2)cc1` was “inactive”; that for `CC(C)c1cccc(C(C)C)c1O` was “inactive”; that for `O=C(OC1CCCCC1)c1ccccc1C(=O)OC1CCCCC1` was “inactive”.
Still for that read-out and setting: under `NNC(=S)NN` stands “inactive”.
On the same count and under the same terms, the value for `O=C/C=C/c1ccccc1` was “inactive”.
For the molecule `Fc1ccc(C2(Cn3cncn3)OC2c2ccccc2Cl)cc1` (centres undefined), the outcome was inactive.
For `CCOP(=S)(OCC)Oc1nc(Cl)c(Cl)cc1Cl`, the outcome was inactive.
Same read-out and setting: the value for `[O-][Cl+2]([O-])O` was “inactive”.
As for `O=C1C(Cl)=C(Cl)C(=O)c2ccccc21`, the AC50 is 50 µM (active).
`CC(=O)c1cc(C(C)(C)C)cc2c1CCC2(C)C`: the result was inactive.
In the case of `Cn1sc(Cl)cc1=O`, the result was inactive.
Still for that read-out and setting: under `O=C(NCO)NCO` stands “inactive”.

Read-out in another assay: not listed separately
The experiment in a line: CEETOX_H295R_11DCORT_noMTC: CeeTox H295R High-throughput Steroidogenesis Assay for 11-Deoxycortisol (11DCORT), maximum tolerated concentration (MTC) filtered results only (AID 2283911; active means hit-call score of the fitted dose curve at least 0.9, where 1 is the maximum; inactive means score below 0.9). Particulars: actives raise or lower the signal. In outline: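 Readout is 11-deoxycortisol in culture medium by reverse-phase HPLC with MS/MS, after 48 h chemical treatment of forskolin-primed H295R cells. Values are relative to DMSO and unfiltered for cytotoxicity.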
For the molecule `ClC(Cl)=C(Cl)C(Cl)=C(Cl)Cl`, the result was inactive.
On to `c1cc[c]([Hg][c]2ccccc2)cc1`, for which the AC50 is 53.6 µM (active).
Still for that read-out and setting: under `O=C(OC1CCCCC1)c1ccccc1C(=O)OC1CCCCC1` stands 2.24 µM (active).
Regarding `CCC1(c2ccc(N)cc2)CCC(=O)NC1=O` (centres undefined), the outcome was inactive.
As for `Cn1sc(Cl)cc1=O`, the result was inactive.

The values are drawn from PubChem BioAssay (EPA / NIEHS).
